Assay results reported in the supplement of paper PMC10849652.
Targets with a hit are over-represented here; the source holds about 7,900 in all. About 0.6% of all pairs of compound and target were hits. A number with no mark means an inactive call.

Experiments:
Assay in all cases: log2 fold change, soluble protein after heating vs DMSO (PISA); higher = thermal stabilisation; K562 cells, 10 uM, 30 min; active = over 0.2 and 3.5 SD of the protein, either way, in both replicates (recomputed)
[1] = compound: CC1=C(C=C(C=C1)NC(=O)C2=CC(=CC=C2)C(C)(C)C#N)NC3=CC4=C(C=C3)N=CN(C4=O)C
Summary of the method: (§1)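 Values are thermal stability changes relative to control samples and are taken from duplicates. They are stated as log2 fold changes. Before quantification by TMTpro 16plex LC-MS/MS with equalised channel sums, K562 cells at 2×10^6 cells/mL were treated with 10 μM compound for 30 min, heated in aliquots for 3 min across 48°C-58°C, pooled, extracted in PBS with 0.5% NP-40 at 4°C, and centrifuged at 21,000xg for 90 min to give the soluble supernatant.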

[2] = compound: CC1=C(C=C(C=C1)NC(=O)C2=CC(=CC=C2)N(C)C)NC(=O)C3=CC=C(C=C3)O
Summary of the method: as §1

[3] = compound: CC1=CC=C(C=C1)SC2=C3C=C(SC3=CN=C2)C(=O)N
Summary of the method: as §1

[4] = compound: CC1=NC(=CC=C1)C2=C(N=C(N2)C(C)(C)C)C3=CC4=NC=CN=C4C=C3
Summary of the method: as §1

Nexturastat A = compound: CCCCN(Cc1ccc(C(=O)NO)cc1)C(=O)Nc1ccccc1 [Nexturastat A]
Summary of the method: as §1

vemurafenib = compound: CCCS(=O)(=O)Nc1ccc(F)c(C(=O)c2c[nH]c3ncc(-c4ccc(Cl)cc4)cc23)c1F [vemurafenib]
Summary of the method: as §1

[5] = compound: CCCS(=O)(=O)Nc1ccc(F)c(C(=O)c2c[nH]c3ncc(Cl)cc23)c1F
Summary of the method: as §1

[6] = compound: CCCc1cc(C)[nH]c(=O)c1CNC(=O)c1cc(-c2ccnc(N3CCN(C)CC3)c2)cc2c1cnn2C(C)C
Summary of the method: as §1

givinostat = compound: CCN(CC)Cc1ccc2cc(COC(=O)Nc3ccc(C(=O)NO)cc3)ccc2c1 [givinostat]
Summary of the method: as §1

barasertib = compound: CCN(CCCOc1ccc2c(Nc3cc(CC(=O)Nc4cccc(F)c4)[nH]n3)ncnc2c1)CCOP(=O)(O)O [barasertib]
Summary of the method: as §1

UniProt P52333, sequence (P52333 whole entry, looked up): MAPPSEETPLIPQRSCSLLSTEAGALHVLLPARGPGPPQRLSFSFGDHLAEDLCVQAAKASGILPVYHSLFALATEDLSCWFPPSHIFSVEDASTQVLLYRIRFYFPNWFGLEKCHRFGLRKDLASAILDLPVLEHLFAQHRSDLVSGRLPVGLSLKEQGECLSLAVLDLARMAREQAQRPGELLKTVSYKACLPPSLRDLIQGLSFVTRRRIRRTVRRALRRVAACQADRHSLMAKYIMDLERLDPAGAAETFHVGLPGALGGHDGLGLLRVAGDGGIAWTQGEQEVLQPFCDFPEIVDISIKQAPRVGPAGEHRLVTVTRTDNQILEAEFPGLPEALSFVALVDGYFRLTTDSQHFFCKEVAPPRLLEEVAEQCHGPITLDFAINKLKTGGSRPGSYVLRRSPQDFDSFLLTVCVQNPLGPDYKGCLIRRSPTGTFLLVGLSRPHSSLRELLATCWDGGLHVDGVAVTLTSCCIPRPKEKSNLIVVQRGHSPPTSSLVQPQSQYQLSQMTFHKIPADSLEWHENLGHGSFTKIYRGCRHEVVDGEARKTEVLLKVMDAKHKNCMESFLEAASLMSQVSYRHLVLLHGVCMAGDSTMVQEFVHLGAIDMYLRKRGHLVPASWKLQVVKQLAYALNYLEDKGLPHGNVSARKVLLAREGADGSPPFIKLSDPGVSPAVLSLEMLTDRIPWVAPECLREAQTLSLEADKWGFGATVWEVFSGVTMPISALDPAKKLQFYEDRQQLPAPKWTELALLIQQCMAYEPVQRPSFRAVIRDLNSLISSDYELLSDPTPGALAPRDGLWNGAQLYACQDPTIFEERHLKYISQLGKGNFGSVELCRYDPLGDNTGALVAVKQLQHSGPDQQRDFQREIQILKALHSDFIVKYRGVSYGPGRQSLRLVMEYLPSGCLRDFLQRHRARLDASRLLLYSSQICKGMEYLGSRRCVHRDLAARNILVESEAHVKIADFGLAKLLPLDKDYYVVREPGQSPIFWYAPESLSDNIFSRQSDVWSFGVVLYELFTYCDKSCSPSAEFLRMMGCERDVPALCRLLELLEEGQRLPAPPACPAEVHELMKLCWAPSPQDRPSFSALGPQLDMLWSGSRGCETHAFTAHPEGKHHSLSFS
UniProt Q8NC56, sequence (Q8NC56 whole entry, looked up): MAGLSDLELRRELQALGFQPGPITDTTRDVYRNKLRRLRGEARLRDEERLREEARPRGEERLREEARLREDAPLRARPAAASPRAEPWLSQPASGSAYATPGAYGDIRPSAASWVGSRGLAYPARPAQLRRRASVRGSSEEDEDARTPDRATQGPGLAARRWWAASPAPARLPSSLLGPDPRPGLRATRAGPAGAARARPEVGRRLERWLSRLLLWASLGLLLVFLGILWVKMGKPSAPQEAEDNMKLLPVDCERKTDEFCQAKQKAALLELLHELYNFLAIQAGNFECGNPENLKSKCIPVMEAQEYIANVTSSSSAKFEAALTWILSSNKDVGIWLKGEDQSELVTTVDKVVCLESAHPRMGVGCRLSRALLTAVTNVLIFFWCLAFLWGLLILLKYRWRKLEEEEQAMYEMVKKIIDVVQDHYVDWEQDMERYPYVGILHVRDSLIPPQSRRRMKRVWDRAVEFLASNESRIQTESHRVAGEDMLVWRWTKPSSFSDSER
UniProt Q14974, sequence (Q14974 whole entry, looked up): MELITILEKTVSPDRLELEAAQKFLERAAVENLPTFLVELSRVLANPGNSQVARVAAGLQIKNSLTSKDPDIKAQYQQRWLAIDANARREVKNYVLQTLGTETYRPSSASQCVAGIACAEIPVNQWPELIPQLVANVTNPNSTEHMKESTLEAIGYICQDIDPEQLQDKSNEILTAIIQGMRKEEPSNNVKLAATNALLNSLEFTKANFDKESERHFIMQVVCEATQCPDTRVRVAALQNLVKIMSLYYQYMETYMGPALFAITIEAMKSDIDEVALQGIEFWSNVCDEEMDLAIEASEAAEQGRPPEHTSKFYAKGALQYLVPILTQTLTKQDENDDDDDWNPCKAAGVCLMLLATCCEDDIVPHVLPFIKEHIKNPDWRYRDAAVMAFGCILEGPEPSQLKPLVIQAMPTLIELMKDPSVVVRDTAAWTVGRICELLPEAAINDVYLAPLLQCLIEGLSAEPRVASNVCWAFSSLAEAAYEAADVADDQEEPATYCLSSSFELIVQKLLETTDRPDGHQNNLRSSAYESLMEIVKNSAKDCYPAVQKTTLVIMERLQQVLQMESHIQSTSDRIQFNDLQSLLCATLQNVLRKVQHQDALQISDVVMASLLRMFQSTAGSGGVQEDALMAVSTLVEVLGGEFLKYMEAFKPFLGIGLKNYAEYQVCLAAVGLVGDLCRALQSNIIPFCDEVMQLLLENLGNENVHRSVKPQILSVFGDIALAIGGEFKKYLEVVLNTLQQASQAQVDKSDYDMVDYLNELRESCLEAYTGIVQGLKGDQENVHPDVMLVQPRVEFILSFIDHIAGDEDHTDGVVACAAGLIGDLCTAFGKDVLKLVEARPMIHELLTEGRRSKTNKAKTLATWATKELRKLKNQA
UniProt Q16539, sequence (Q16539 whole entry, looked up): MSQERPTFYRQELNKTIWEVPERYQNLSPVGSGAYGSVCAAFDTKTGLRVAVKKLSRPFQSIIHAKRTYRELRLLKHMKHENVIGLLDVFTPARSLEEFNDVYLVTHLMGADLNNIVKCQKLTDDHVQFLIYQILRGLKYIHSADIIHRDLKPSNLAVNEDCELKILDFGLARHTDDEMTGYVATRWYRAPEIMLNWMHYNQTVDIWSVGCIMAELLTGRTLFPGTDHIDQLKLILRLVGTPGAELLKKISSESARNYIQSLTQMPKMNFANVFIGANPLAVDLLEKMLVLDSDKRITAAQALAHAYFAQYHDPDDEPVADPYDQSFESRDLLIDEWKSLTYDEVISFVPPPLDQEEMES
UniProt Q6P9B6, sequence (Q6P9B6 whole entry, looked up): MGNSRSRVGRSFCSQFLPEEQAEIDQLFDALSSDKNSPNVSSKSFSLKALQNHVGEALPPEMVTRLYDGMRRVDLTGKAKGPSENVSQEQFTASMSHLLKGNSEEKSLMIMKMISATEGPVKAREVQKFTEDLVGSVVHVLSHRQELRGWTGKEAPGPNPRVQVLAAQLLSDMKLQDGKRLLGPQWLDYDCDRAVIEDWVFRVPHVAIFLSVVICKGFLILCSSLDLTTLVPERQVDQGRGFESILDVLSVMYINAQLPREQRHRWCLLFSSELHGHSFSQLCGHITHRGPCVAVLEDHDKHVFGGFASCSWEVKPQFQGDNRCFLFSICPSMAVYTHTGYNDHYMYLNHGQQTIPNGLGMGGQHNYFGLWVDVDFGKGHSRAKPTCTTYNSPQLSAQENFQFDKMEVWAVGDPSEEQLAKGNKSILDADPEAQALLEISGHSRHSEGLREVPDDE
UniProt Q8IVT5, sequence (Q8IVT5 whole entry, looked up): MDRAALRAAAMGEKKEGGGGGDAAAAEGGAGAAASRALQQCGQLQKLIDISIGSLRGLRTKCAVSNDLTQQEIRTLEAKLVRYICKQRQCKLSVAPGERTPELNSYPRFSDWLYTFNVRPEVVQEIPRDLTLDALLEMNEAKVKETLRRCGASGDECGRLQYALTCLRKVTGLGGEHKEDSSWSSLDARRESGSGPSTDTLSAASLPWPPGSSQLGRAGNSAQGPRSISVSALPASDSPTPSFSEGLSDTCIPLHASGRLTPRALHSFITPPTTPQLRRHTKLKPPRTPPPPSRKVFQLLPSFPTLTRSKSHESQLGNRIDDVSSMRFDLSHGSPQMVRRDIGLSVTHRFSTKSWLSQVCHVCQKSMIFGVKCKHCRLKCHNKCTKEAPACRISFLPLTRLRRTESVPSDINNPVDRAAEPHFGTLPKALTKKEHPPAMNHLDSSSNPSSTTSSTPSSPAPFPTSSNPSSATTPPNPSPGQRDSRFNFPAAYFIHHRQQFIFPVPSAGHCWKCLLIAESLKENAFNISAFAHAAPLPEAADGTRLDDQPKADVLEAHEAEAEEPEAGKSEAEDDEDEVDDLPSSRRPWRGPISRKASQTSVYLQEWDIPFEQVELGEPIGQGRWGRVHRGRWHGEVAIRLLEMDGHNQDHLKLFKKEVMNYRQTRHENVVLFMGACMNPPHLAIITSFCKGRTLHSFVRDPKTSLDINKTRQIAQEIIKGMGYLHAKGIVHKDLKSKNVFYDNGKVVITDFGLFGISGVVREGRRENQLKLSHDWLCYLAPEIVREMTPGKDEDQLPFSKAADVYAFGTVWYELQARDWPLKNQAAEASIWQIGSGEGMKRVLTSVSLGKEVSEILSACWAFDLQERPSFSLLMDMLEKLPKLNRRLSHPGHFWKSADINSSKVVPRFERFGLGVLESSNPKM
UniProt Q9H1B7, sequence (Q9H1B7 whole entry, looked up): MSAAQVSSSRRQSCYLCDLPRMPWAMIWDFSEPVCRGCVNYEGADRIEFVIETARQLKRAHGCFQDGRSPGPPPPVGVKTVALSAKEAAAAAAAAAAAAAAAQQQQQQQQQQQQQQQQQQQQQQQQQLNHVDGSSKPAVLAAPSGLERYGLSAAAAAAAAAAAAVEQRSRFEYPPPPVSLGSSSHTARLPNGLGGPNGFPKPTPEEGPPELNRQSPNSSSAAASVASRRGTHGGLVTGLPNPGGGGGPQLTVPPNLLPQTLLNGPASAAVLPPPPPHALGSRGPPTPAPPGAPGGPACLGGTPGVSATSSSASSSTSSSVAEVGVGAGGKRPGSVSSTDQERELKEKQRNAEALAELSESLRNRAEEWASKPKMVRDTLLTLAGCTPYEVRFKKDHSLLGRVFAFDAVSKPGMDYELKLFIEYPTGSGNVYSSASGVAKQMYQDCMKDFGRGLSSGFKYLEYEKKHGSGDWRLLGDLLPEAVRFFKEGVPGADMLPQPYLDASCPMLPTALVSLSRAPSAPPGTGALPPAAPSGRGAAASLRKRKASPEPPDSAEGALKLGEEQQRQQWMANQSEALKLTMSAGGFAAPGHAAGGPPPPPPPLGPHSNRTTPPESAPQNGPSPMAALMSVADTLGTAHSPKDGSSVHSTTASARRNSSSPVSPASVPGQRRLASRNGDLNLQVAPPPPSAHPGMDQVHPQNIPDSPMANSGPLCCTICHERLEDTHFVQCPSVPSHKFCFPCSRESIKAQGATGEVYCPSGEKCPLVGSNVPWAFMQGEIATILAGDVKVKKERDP

Row | Target | log2 fold change [1] | log2 fold change [2] | log2 fold change [3] | log2 fold change [4] | log2 fold change (Nexturastat A) | log2 fold change (vemurafenib) | log2 fold change [5] | log2 fold change [6] | log2 fold change (givinostat) | log2 fold change (barasertib)
1 | MAPKAPK3 (UniProt Q16644) | 0.24 | 0.097 | -0.025 | 0.069 | -0.134 | 0.033 | 0.063 | -0.012 | 0.015 | 0.039
2 | MAGI1 (UniProt Q96QZ7) | 0.041 | 0.041 | -0.027 | -0.023 | 0.074 | 0.018 | -0.009 | -0.026 | -0.013 | -0.008
3 | KPNA4 (UniProt O00629) | 0.016 | 0.007 | 0.017 | 0.045 | -0.008 | 0.031 | 0.038 | 0.023 | 0.006 | 0.007
4 | IGFBP2 (UniProt P18065) | -0.154 | 0.173 | 0.201 | 0.349 | 0.106 | 0.262 | -0.003 | -0.409 | 0.056 | 0.012
5 | MAGEC2 (UniProt Q9UBF1) | 0.017 | 0.045 | -0.046 | 0.057 | 0 | 0.035 | 0.04 | 0.005 | -0.013 | -0.005
6 | KLHDC4 (UniProt Q8TBB5) | -0.027 | -0.003 | -0.007 | -0.092 | 0.18 | 0.096 | 0.076 | -0.223 | -0.011 | 0.028
7 | JAK3 (UniProt P52333) | -0.002 | -0.056 | 0.066 | 0.099 | -0.478 (active) | -0.032 | -0.029 | 0.016 | -0.16 | 0.016
8 | MICOS13 (UniProt Q5XKP0) | 0.041 | -0.06 | 0.056 | 0.065 | -0.065 | 0.018 | 0.077 | -0.069 | 0.027 | 0.034
9 | MEPCE (UniProt Q7L2J0) | 0.077 | 0.025 | -0.014 | -0.252 | -0.057 | 0.062 | 0.083 | 0.05 | -0.04 | 0.025
10 | KTN1 (UniProt Q86UP2) | -0.071 | -0.051 | 0.014 | -0.002 | 0.141 | 0.012 | 0.027 | 0.034 | 0.022 | 0.033
11 | KSR1 (UniProt Q8IVT5) | 0.231 | -0.007 | 0.112 | -0.028 | 0.001 | 0.046 | 0.218 | -0.132 | 0.106 | 0.013
12 | KIFBP (UniProt Q96EK5) | 0.019 | 0.034 | 0.052 | 0.027 | -0.107 | 0.067 | 0.093 | -0.013 | -0.004 | 0.022
13 | IRF2BPL (UniProt Q9H1B7) | 0.013 | -0.006 | 0.015 | 0.068 | 0.038 | 0.014 | 0.049 | 0.008 | 0.05 | -0.044
14 | MAPK14 isoform 2 (UniProt Q16539) | 1.9 (active) | 0.649 | 0.024 | 0.036 | 0.064 | 0.095 | 0.219 | 0.026 | 0.107 | -0.005
15 | KCT2 (UniProt Q8NC54) | 0.104 | 0.007 | 0.006 | 0.017 | -0.102 | -0.013 | -0.011 | -0.008 | -0.108 | -0.025
16 | KIF3B (UniProt O15066) | -0.082 | 0.05 | -0.022 | -0.042 | 0.097 | 0.018 | 0.017 | -0.019 | 0.067 | -0.062

Row | Target | log2 fold change [1] | log2 fold change [2] | log2 fold change [3] | log2 fold change [4] | log2 fold change (Nexturastat A) | log2 fold change (vemurafenib) | log2 fold change [5] | log2 fold change [6] | log2 fold change (givinostat) | log2 fold change (barasertib)
17 | KPNB1 (UniProt Q14974) | 0.049 | -0.041 | 0 | -0.015 | 0.119 | 0.07 | 0.076 | 0.052 | 0.085 | 0.02
18 | KDM1A isoform 2 (UniProt O60341) | -0.029 | 0.058 | 0.01 | 0.002 | 0.023 | -0.02 | 0.033 | 0.046 | 0.101 | 0.013
19 | KIF3A (UniProt Q9Y496) | -0.041 | -0.013 | -0.076 | 0 | 0.029 | -0.002 | 0.062 | 0.045 | 0.074 | -0.041
20 | IKZF1 (UniProt Q13422) | 0.144 | 0.036 | -0.007 | 0.041 | -0.006 | 0.044 | 0.034 | 0.177 | -0.018 | -0.052
21 | MFGE8 (UniProt Q08431) | 0.034 | -0.027 | -0.122 | -0.061 | 0.161 | -0.028 | -0.124 | 0.019 | -0.004 | -0.057
22 | IMMT isoform 2 (UniProt Q16891) | 0.053 | 0.074 | -0.05 | 0.002 | -0.155 | -0.006 | 0.018 | 0.325 | 0.045 | 0.081
23 | IWS1 (UniProt Q96ST2) | -0.083 | 0.007 | -0.015 | -0.02 | 0.029 | 0.046 | -0.003 | -0.017 | 0.051 | 0.002
24 | MEAK7 (UniProt Q6P9B6) | 0.081 | 0.053 | -0.005 | 0.015 | -0.006 | 0.012 | 0.067 | -0.055 | 0.085 | 0.025
25 | LEMD2 (UniProt Q8NC56) | -0.068 | -0.02 | 0.038 | 0.051 | -0.002 | -0.001 | 0.045 | 0.002 | -0.022 | 0.017
26 | MED8 isoform 2 (UniProt Q96G25) | -0.085 | 0.038 | -0.03 | 0.089 | 0.045 | 0.36 (active) | -0.027 | 0.081 | -0.038 | -0.059
27 | LDLR (UniProt P01130) | -0.063 | 0.006 | 0.006 | 0.01 | 0 | -0.022 | -0.073 | -0.018 | -0.03 | 0.019
28 | IPO13 (UniProt O94829) | 0.068 | -0.013 | -0.008 | -0.027 | -0.03 | -0.01 | 0.047 | 0.009 | -0.011 | 0.044
29 | MAP4 (UniProt P27816) | -0.006 | 0.007 | -0.018 | -0.01 | 0.003 | -0.018 | -0.007 | 0.002 | -0.004 | -0.046
30 | MIA2 (UniProt Q96PC5) | 0.009 | -0.012 | -0.002 | -0.016 | 0.015 | 0.003 | -0.062 | 0.128 | 0.003 | 0.021
31 | LUC7L (UniProt Q9NQ29) | 0.028 | 0.003 | -0.022 | -0.021 | 0.054 | -0.007 | -0.004 | 0.027 | -0.034 | -0.01
